# Results from paper PMC7862700, “An all-to-all approach to the identification of sequence-specific readers for epigenetic DNA modifications on cytosine”.
# Experiments:
# Test in all cases: DAPPL (digital affinity profiling via proximity ligation, sequencing); 10 mM Tris-HCl pH 7.5, 50 mM NaCl, 1 mM DTT, 4% glycerol, room temperature, 30 min; GST-TFs on glutathione beads, 16-mer random dsDNA library, 0.1% formaldehyde crosslink after washing; high values mean tight binding
# Conditions in all cases: protein: recombinant; tags: N-terminal GST; dsDNA, one strand shown
# FEV = target: T1, FEV (Homo sapiens, UniProt Q99581 1-238)
# T1 sequence: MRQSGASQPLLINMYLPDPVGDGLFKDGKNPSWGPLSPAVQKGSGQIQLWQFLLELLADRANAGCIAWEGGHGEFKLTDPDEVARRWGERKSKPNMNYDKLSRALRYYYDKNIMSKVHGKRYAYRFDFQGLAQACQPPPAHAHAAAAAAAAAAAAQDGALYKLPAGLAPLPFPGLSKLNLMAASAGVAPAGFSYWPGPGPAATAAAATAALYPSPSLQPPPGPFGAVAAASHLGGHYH
# Summary of the method: (§1)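 GST fusions of human transcription factors were expressed in yeast and captured with glutathione beads. Once given DNA barcodes and pooled alongside a tag-only sample, they were incubated for 30 min at room temperature with 200 nmole of a random double-stranded 16-mer DNA library in Tris/NaCl/DTT/glycerol buffer, then washed, crosslinked (0.1% formaldehyde), proximity-ligated, PCR-amplified and sequenced on an Illumina NextSeq500. The binding signal of each hexamer is its read frequency for a factor divided by its frequency for the tag-only sample.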
# ETV5 = ETV5 (Homo sapiens, UniProt P41161 1-510)
# ETV5, sequence (P41161 whole entry): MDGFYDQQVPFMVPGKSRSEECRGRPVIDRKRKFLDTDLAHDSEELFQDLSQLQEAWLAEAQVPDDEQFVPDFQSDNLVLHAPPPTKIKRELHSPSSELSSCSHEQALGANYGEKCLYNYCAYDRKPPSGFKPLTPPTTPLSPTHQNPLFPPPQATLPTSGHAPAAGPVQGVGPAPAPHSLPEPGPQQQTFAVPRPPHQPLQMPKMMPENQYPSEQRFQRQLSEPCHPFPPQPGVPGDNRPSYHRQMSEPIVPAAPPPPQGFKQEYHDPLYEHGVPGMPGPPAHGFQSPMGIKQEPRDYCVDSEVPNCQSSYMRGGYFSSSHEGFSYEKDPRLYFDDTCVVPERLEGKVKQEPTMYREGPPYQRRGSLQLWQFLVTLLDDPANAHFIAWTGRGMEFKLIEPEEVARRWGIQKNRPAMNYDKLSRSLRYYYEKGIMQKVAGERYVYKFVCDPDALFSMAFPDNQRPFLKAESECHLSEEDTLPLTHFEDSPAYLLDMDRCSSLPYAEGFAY
# Summary of the method: as §1
# SPIC = target: T2, SPIC (Homo sapiens, UniProt Q8N5J4 1-248)
# T2 sequence: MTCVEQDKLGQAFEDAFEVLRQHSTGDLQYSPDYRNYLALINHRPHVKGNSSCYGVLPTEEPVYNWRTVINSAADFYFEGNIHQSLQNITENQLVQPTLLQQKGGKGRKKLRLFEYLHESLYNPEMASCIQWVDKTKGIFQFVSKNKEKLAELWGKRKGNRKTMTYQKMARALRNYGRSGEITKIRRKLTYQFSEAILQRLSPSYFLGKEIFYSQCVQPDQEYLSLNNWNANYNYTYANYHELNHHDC
# Summary of the method: as §1
# ELF4 = ELF4 (Homo sapiens, UniProt Q99607 1-663)
# ELF4, sequence (Q99607 whole entry): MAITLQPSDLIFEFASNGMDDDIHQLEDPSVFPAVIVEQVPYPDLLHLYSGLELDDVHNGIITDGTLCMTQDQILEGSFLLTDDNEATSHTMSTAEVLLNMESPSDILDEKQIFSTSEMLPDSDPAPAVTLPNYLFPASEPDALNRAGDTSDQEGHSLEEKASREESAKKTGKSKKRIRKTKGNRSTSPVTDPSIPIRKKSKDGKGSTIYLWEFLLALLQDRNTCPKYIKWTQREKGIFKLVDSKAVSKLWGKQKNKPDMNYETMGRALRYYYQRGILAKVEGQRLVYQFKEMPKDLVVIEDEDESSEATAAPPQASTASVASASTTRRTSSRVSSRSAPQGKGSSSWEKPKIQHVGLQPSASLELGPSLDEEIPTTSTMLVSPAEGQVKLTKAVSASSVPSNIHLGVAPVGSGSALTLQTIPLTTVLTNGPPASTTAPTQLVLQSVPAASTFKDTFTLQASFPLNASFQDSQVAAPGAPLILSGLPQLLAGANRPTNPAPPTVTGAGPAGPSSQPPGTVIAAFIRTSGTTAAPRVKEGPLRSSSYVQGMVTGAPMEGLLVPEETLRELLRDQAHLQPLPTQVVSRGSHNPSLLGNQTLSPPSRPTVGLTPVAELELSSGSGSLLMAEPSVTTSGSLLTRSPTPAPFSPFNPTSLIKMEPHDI
# Summary of the method: as §1
# ELK4 = target: T3, ELK4 (Homo sapiens, UniProt P28324-2 1-405)
# T3 sequence: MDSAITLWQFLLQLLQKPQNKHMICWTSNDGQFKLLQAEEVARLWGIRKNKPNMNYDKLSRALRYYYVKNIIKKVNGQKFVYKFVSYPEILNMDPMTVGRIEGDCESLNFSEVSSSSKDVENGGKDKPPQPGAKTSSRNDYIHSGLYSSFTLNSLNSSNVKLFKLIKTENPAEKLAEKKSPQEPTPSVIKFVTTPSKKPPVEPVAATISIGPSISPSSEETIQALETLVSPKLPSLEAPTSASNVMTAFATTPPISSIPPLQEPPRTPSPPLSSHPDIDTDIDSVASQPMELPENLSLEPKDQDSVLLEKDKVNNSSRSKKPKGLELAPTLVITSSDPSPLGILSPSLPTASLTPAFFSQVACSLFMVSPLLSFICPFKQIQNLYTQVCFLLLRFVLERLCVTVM
# Summary of the method: as §1
# ETV2 = target: T4, ETV2 (Homo sapiens, UniProt O00321 1-342)
# T4 sequence: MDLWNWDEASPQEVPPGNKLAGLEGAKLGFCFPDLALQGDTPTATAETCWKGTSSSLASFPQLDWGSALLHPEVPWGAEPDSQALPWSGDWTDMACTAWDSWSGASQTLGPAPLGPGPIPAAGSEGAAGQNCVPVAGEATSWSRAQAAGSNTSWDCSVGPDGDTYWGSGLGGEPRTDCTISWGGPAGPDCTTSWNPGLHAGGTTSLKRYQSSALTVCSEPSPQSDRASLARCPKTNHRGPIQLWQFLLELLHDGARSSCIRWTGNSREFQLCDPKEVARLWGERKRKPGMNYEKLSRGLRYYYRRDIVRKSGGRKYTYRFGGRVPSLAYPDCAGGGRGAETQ
# Summary of the method: as §1
# ELF3 = target: T5, ELF3 (Homo sapiens, UniProt P78545 1-371)
# T5 sequence: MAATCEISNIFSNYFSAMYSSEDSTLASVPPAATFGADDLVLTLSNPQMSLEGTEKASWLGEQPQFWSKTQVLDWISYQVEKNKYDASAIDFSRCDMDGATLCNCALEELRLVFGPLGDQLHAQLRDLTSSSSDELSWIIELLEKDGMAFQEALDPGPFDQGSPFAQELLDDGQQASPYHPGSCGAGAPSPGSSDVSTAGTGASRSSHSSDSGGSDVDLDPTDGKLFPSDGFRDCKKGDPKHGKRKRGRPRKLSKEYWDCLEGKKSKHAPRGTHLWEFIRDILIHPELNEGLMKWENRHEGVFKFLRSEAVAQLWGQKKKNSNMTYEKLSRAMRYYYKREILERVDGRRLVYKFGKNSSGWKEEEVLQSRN
# Summary of the method: as §1
# ETV1 = ETV1 (Homo sapiens, UniProt P50549 1-477)
# ETV1, sequence (P50549 whole entry): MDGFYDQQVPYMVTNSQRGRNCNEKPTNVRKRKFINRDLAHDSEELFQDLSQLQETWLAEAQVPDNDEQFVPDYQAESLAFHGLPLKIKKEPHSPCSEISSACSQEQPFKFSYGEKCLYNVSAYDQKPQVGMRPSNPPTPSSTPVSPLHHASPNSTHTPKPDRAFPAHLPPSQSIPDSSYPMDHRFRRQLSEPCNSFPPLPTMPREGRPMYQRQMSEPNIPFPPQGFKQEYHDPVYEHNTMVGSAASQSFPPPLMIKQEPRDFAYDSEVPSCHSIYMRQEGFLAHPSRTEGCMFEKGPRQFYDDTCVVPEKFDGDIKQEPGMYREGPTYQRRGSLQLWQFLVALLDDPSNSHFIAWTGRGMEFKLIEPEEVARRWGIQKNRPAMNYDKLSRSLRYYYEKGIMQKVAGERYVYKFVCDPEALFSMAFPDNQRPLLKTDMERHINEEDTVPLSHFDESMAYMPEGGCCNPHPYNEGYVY
# Summary of the method: as §1
# ERF = target: T6, ERF (Homo sapiens, UniProt P50548 1-548)
# T6 sequence: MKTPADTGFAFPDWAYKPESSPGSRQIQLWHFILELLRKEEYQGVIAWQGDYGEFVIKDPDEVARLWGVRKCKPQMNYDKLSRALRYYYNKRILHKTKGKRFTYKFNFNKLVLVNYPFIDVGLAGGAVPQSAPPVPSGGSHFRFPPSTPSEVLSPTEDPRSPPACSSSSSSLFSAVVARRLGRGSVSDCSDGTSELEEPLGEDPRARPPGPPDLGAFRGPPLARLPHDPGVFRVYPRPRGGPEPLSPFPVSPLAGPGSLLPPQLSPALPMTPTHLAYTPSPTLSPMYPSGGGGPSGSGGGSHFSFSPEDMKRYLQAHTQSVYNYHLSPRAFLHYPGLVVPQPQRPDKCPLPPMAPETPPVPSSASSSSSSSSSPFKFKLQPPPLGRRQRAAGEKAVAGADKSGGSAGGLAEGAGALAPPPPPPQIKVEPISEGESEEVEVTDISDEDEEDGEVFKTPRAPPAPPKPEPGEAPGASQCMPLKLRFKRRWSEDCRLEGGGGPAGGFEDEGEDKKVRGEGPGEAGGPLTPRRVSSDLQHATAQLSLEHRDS
# Summary of the method: as §1
# ETV3L = target: T7, ETV3L (Homo sapiens, UniProt Q6ZN32 1-361)
# T7 sequence: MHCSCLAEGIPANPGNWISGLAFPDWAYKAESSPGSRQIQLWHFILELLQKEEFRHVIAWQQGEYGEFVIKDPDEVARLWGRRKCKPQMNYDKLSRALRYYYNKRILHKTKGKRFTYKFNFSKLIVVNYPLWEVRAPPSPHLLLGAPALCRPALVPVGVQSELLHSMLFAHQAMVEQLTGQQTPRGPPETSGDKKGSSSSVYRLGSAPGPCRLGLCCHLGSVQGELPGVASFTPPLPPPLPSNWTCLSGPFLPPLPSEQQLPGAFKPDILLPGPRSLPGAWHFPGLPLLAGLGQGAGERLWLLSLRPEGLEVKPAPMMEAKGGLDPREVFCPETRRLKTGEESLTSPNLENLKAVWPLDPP
# Summary of the method: as §1
# ETS2 = target: T8, ETS2 (Homo sapiens, UniProt P15036 1-469)
# T8 sequence: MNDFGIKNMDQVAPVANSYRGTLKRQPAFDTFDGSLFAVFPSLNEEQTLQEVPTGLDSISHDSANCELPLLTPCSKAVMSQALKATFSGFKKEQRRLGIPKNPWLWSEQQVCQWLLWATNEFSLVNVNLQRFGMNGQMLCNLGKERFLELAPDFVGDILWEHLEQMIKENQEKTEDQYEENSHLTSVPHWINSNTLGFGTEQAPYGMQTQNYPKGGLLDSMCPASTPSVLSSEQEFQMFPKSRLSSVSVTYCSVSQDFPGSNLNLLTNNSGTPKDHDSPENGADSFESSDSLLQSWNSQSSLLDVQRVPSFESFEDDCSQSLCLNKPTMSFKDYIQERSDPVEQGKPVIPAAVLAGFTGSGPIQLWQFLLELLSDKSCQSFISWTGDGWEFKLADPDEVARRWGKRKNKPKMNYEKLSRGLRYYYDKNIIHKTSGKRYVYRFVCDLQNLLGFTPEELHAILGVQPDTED
# Summary of the method: as §1
# SPDEF = target: T9, SPDEF (Homo sapiens, UniProt O95238 1-335)
# T9 sequence: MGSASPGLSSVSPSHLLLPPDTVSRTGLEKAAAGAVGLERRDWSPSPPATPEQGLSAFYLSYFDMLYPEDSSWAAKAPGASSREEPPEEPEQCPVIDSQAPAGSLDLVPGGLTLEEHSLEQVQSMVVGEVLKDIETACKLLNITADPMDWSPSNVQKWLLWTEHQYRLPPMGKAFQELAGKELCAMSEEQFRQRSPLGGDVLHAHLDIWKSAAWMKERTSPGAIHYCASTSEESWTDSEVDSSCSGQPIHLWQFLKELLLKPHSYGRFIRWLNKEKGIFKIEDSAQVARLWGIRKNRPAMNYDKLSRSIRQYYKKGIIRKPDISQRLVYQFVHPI
# Summary of the method: as §1
# ETV7 = target: T10, ETV7 (Homo sapiens, UniProt Q9Y603 1-341)
# T10 sequence: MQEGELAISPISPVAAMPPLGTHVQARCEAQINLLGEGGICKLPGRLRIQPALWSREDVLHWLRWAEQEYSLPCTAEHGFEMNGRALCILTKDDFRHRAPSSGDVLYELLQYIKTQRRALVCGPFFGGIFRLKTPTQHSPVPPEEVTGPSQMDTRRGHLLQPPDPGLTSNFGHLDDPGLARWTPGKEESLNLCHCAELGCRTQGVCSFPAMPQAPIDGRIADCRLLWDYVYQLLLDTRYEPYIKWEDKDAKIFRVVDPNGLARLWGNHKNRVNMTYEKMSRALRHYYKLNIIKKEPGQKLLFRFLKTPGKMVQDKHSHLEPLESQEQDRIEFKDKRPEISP
# Summary of the method: as §1
# ELF5 = target: T11, ELF5 (Homo sapiens, UniProt Q9UKW6-2 1-255)
# T11 sequence: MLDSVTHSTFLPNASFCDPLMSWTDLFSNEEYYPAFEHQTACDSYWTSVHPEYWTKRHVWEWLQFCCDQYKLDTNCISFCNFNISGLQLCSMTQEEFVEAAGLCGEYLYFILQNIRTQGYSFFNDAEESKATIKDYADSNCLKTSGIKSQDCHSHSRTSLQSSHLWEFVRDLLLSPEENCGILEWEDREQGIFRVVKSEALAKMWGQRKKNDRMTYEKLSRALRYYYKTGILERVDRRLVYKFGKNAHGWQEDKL
# Summary of the method: as §1
# ETV3 = target: T12, ETV3 (Homo sapiens, UniProt P41162-2 1-143)
# T12 sequence: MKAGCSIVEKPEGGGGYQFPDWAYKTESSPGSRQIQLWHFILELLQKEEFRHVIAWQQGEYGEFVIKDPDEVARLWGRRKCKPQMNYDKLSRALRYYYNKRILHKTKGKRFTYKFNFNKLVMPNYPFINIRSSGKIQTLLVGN
# Summary of the method: as §1
# ETV6 = ETV6 (Homo sapiens, UniProt P41212 1-452)
# ETV6, sequence (P41212 whole entry): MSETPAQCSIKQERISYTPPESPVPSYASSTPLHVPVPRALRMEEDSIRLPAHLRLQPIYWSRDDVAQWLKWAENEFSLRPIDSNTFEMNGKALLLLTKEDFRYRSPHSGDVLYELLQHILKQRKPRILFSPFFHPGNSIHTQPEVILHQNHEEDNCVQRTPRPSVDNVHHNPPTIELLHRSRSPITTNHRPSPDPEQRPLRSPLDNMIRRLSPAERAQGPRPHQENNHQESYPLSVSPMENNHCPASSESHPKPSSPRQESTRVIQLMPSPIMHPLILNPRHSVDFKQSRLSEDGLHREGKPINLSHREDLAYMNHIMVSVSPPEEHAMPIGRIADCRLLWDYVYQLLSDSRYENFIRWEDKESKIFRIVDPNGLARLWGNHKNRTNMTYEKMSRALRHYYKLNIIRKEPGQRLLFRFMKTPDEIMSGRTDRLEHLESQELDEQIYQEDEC
# Summary of the method: as §1
Sequence,binding signal (FEV),binding signal (ETV5),binding signal (SPIC),binding signal (ELF4),binding signal (ELK4),binding signal (ETV2),binding signal (ELF3),binding signal (ETV1),binding signal (ERF),binding signal (ETV3L),binding signal (ETS2),binding signal (SPDEF),binding signal (ETV7),binding signal (ELF5),binding signal (ETV3),binding signal (ETV6)
CGGCAT,"1.09 fold enrichment (6-mer frequency, TF over GST control)","1.13 fold enrichment (6-mer frequency, TF over GST control)","1.18 fold enrichment (6-mer frequency, TF over GST control)","1.06 fold enrichment (6-mer frequency, TF over GST control)","1.1 fold enrichment (6-mer frequency, TF over GST control)","1.25 fold enrichment (6-mer frequency, TF over GST control)","1.02 fold enrichment (6-mer frequency, TF over GST control)","1.19 fold enrichment (6-mer frequency, TF over GST control)","1.09 fold enrichment (6-mer frequency, TF over GST control)","1.23 fold enrichment (6-mer frequency, TF over GST control)","1.17 fold enrichment (6-mer frequency, TF over GST control)","1.22 fold enrichment (6-mer frequency, TF over GST control)","1.07 fold enrichment (6-mer frequency, TF over GST control)","1.07 fold enrichment (6-mer frequency, TF over GST control)","1.19 fold enrichment (6-mer frequency, TF over GST control)","1.21 fold enrichment (6-mer frequency, TF over GST control)"
CGGAAG,"3.68 fold enrichment (6-mer frequency, TF over GST control)","3.27 fold enrichment (6-mer frequency, TF over GST control)","2.79 fold enrichment (6-mer frequency, TF over GST control)","2.61 fold enrichment (6-mer frequency, TF over GST control)","2.16 fold enrichment (6-mer frequency, TF over GST control)","2.63 fold enrichment (6-mer frequency, TF over GST control)","3.01 fold enrichment (6-mer frequency, TF over GST control)","3.2 fold enrichment (6-mer frequency, TF over GST control)","2.46 fold enrichment (6-mer frequency, TF over GST control)","2.71 fold enrichment (6-mer frequency, TF over GST control)","3.01 fold enrichment (6-mer frequency, TF over GST control)","3.02 fold enrichment (6-mer frequency, TF over GST control)","2.8 fold enrichment (6-mer frequency, TF over GST control)","3.37 fold enrichment (6-mer frequency, TF over GST control)","3.28 fold enrichment (6-mer frequency, TF over GST control)","3.4 fold enrichment (6-mer frequency, TF over GST control)"
